# Measured values taken from PubChem BioAssay (NCATS).
# Unmarked numbers belong to inactive results. Records with an inconclusive call do not appear. Where a call stands in place of a potency, no number is given. Active and inactive are the calls of the source. Calls follow the shape of the dose curve; as a rule, active = well fitted curve in the direction sought with a large enough effect; inconclusive = small, poorly fitted or top-dose-only effect, or another doubt; inactive = no such curve, though single readings can be large; an effect the other way counts as inactive or inconclusive.
# Columns and labels:
# [1] = qHTS for Inhibitors of Plasmodium falciparum (DD2) proliferation (AID 504314);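 also: parasite DNA measured by SYBR Green fluorescence after red cell lysis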
# Summary of the method: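 Normalization used 0.29 uM artemisinin as full inhibition and DMSO as baseline. Parasitized erythrocytes were exposed to compounds for 72 h (37C, 5% CO2), then lysed with saponin/Triton buffer containing SYBR Green I.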
# [2] = qHTS for Inhibitors of Plasmodium falciparum (7G8) proliferation (AID 504316); also: nearly all actives have a fitted effect of over 65% in size; also: potency is read from the fitted curve at half-maximal effect
# Summary of the method: (§1)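 Parasite growth measured as SYBR Green DNA fluorescence (ex 485, em 535 nm) after overnight lysis following 72 h culture at 37 °C, 0.3% parasitemia, 2.5% hematocrit. Values normalized against DMSO and 0.29 uM artemisinin controls, with plate-stack correction.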
# [3] = qHTS for Inhibitors of Plasmodium falciparum (CP250) proliferation (AID 504320)
# Summary of the method: as §1
# [4] = qHTS for Inhibitors of Plasmodium falciparum (HB3) proliferation (AID 504318); also: nearly all actives have a fitted effect of over 60% in size; also: potency is read from the fitted curve at half-maximal effect
# Summary of the method: as §1
# [5] = biological target: Cytochrome P450 2C9 (Homo sapiens) (UniProt P11712); test: qHTS Assay for Inhibitors and Substrates of Cytochrome P450 2C9 (AID 883); also: nearly all actives have a fitted effect of over 60% in size
# Summary of the method: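 Signal: luciferase luminescence reporting luciferin produced by CYP2C9. Conditions: 10nM enzyme, Luciferin-H 100uM at KM, 25mM KPO4, 37C, 60 min NADPH-driven reaction. Reference: 57uM sulphaphenazole as 100% inhibition.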
# [6] = biological target: Cytochrome P450 3A4 (Homo sapiens) (UniProt P08684); test: qHTS Assay for Activators of Cytochrome P450 3A4 (AID 885); also: nearly all actives have a fitted effect of over 65% in size
# Summary of the method: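 Using 20nM recombinant human CYP3A4 in potassium phosphate (200mM), substrate Luciferin-PPXE at 25uM, luminescent luciferin detection followed a 60-min RT NADPH reaction; data scaled to 57 uM ketoconazole.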
# Chain of Cytochrome P450 2C9 (Homo sapiens) (P11712 whole entry, looked up): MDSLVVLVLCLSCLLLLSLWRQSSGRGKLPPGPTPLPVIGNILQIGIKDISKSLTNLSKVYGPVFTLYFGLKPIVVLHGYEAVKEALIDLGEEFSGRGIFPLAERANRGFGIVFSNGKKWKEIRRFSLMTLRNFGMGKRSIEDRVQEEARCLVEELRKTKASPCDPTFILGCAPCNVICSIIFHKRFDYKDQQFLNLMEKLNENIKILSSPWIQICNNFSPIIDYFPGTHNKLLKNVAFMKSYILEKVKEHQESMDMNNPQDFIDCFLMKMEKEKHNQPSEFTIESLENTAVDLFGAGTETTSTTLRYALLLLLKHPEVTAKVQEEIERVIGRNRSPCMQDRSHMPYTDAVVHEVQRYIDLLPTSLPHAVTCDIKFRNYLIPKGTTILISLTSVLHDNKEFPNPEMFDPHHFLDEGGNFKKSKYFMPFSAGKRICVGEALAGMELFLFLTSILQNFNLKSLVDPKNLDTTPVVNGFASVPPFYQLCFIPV
# Chain of Cytochrome P450 3A4 (Homo sapiens) (P08684 whole entry, looked up): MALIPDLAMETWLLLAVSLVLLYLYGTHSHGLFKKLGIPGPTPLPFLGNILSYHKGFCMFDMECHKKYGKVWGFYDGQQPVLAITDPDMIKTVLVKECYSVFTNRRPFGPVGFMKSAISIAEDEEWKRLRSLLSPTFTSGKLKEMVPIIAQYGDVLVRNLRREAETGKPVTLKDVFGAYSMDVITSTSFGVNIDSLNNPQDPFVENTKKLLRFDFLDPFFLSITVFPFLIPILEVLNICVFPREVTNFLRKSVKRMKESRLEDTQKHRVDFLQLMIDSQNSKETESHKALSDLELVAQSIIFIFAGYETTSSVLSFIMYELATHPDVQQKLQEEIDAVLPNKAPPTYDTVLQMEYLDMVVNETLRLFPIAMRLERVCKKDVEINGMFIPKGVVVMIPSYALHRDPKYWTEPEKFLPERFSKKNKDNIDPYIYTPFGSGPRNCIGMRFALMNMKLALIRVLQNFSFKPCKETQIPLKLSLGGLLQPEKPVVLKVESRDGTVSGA
structure (smiles),measurement,setting,value
COC(=O)C1=C(C(=O)OC)[C@@H]2N(C)c3ccc(OC)cc3[C@@]23C[C@@H](C(=O)OC)N(S(=O)(=O)c2ccc4c(c2)OCCN4C)C3=N1,Potency,[1],inactive
same,Potency,[2],inactive
COC(=O)[C@]1(C)C=C[C@@H](C)[C@H](c2ccccc2Br)N1C(=O)C(F)(F)F,Potency,[1],inactive
same,Potency,[2],inactive
same,Potency,[3],inactive
COc1ccc(-c2nc3c(c4c2C[C@H](c2ccccc2)OC4)CN(S(=O)(=O)c2c(C)noc2C)CC3)c(C)c1,Potency,[1],inactive
same,Potency,[2],1690 nM (active)
same,Potency,[4],2130 nM (active)
COC(=O)CCC(=O)OC1(C)C(=O)C2=CN(Cc3ccc(OC)cc3)C(c3ccc(OC)cc3)=CC2=C(Br)C1=O (stereo not given),Potency,[1],inactive
same,Potency,[2],inactive
CCCCc1nc2c(c3c1C[C@H](C)OC3)CN(S(=O)(=O)c1c(C)noc1C)CC2,Potency,[1],inactive
same,Potency,[2],inactive
same,Potency,[4],inactive
same,Potency,[3],inactive
COC(=O)N1CCc2cc(OC)c(OC)cc2C1Cc1ccc(OC)cc1 (stereo not given),Potency,[5],inactive
same,"activity change, positive = activation",[6],-32.2% [at 11.4 µM]
same,Potency,[1],inactive
same,Potency,[2],inactive
same,Potency,[4],inactive
same,Potency,[3],inactive
COC(=O)C1=C(C(=O)OC)[C@@H]2N(Cc3ccccc3)c3ccccc3[C@@]23C[C@@H](C(=O)OC)N(S(=O)(=O)c2c(C)noc2C)C3=N1,Potency,[1],inactive
same,Potency,[2],1690 nM (active)
C=CCN1c2ccccc2[C@]23C[C@@H](C(=O)OC)N(S(=O)(=O)c4ccc5c(c4)OCCN5C)C2=NC(C(=O)OC)=C(C(=O)OC)[C@H]13,Potency,[1],inactive
same,Potency,[2],1690 nM (active)
CCCCc1nc2c(c3c1C[C@H](C)OC3)CN(C(=O)Nc1cccc(C#N)c1)CC2,Potency,[1],inactive
same,Potency,[2],inactive
same,Potency,[4],inactive
COC(=O)CC1c2ccccc2C=C(/C=C/c2ccc3c(c2)OCO3)N1C(=O)OC (stereo not given),Potency,[1],inactive
same,Potency,[4],inactive
same,Potency,[3],inactive
CCOC(=O)CN1C(=O)N[C@@H](c2cccc(C(F)(F)F)c2)[C@@H](C(=O)OC)[C@H]1C,Potency,[1],inactive
same,Potency,[4],inactive
same,Potency,[3],inactive
C=CCN1C=C2C(=O)C(C)(OC(=O)CCC(=O)OC)C(=O)C(Br)=C2C=C1c1ccc(OC)cc1 (stereo not given),Potency,[1],inactive
same,Potency,[2],inactive
same,Potency,[3],inactive
COC(=O)[C@@H](NC(=O)N1CCc2nc(-c3ccc(OC)cc3C)c3c(c2C1)CO[C@@H](c1ccccc1)C3)C(C)C,Potency,[1],inactive
same,Potency,[2],1690 nM (active)
same,Potency,[3],inactive
COC(=O)CCC(=O)OC1(C)C(=O)C2=CN(c3ccc(OC)cc3)C(c3ccc(OC)cc3)=CC2=C(Br)C1=O (stereo not given),Potency,[1],inactive
same,Potency,[4],inactive
same,Potency,[3],inactive
C=C(C(C)=O)C(O)c1ccc2ccccc2c1 (stereo not given),Potency,[1],inactive
same,Potency,[4],inactive
same,Potency,[3],inactive
COC(=O)C1=C(C(=O)OC)[C@@H]2Nc3ccccc3[C@@]23C[C@@H](C(=O)OC)N(C(=O)c2cc(C)oc2C)C3=N1,Potency,[1],inactive
same,Potency,[4],1690 nM (active)
same,Potency,[3],inactive
C#CCCOC(=O)N1C2=NC(C(=O)OC)=C(C(=O)OC)[C@@H]3N(CC#CC)c4ccccc4[C@]23C[C@H]1C(=O)OC,Potency,[1],inactive
same,Potency,[4],inactive
same,Potency,[3],inactive
COC(=O)[C@H]1[C@@H](C)N(CCc2cc(OC)c(OC)c(OC)c2)C(=O)N[C@H]1c1ccccc1,Potency,[1],inactive
same,Potency,[4],inactive
same,Potency,[3],inactive
COC(=O)C1=C(C(=O)OC)[C@@H]2N(Cc3ccccc3)c3ccccc3[C@@]23C[C@@H](C(=O)OC)N(S(=O)(=O)c2cccs2)C3=N1,Potency,[1],inactive
same,Potency,[3],inactive
CCOC(=O)CN1C(=O)N[C@@H](CCc2ccccc2)C(C(=O)OC)=C1C,Potency,[1],inactive
same,Potency,[4],inactive
COC(=O)C1=C(C(=O)OC)[C@@H]2Nc3ccccc3[C@@]23C[C@@H](C(=O)OC)N(C(=O)c2ccco2)C3=N1,Potency,[1],inactive
same,Potency,[3],inactive
CCCCC1=CC2=CC(=O)C(C)(OC(=O)CC)C(=O)C2=CN1CCOC (stereo not given),Potency,[1],inactive
same,Potency,[2],inactive
same,Potency,[3],inactive
C=CCN1c2ccccc2[C@]23C[C@@H](C(=O)OC)N=C2NC(C(=O)OC)=C(C(=O)OC)[C@H]13,Potency,[1],inactive
same,Potency,[2],inactive
same,Potency,[3],inactive
COC(=O)[C@@H](NC(=O)N1CCc2nc(COc3ccccc3)c3c(c2C1)CO[C@@H](C)C3)C(C)C,Potency,[1],inactive
same,Potency,[2],1690 nM (active)
same,Potency,[3],inactive
COC(=O)C(C(=O)OC)C1c2ccccc2C=C(C)N1C(=O)OC (stereo not given),Potency,[1],inactive
same,Potency,[2],inactive
same,Potency,[3],inactive
COC(=O)C1=C(C(=O)OC)[C@@H]2Nc3ccccc3[C@@]23C[C@@H](C(=O)OC)N(S(=O)(=O)c2c(C)noc2C)C3=N1,Potency,[1],inactive
same,Potency,[4],inactive
same,Potency,[3],inactive
COCCN1C(=O)N[C@@H](c2cccc(F)c2)C(C(=O)OC)=C1C,Potency,[1],inactive
same,Potency,[4],inactive
same,Potency,[3],inactive
COC(=O)C1=C(C(=O)OC)[C@@H]2Nc3ccccc3[C@@]23C[C@@H](C(=O)OC)N=C3N1,Potency,[1],inactive
same,Potency,[4],inactive
C[C@@H](c1ccccc1)N1C(=O)[C@@H]2[C@H]3[C@H](O)[C@H](O)CC(=NNC(=O)OCc4ccccc4)[C@@H]3CC[C@H]2C1=O,Potency,[1],inactive
same,Potency,[2],inactive
same,Potency,[3],inactive
COCCN1C=C2C(=O)C(C)(OC(=O)CCc3ccccc3)C(=O)C=C2C=C1c1ccc(C#N)cc1 (stereo not given),Potency,[1],inactive
same,Potency,[2],inactive
same,Potency,[3],inactive
CCCCn1c(C)cc2c(c1=O)[C@H]1O[C@](c3ccsc3)(Cc3ccccc31)O2,Potency,[1],inactive
same,Potency,[2],1690 nM (active)
same,Potency,[3],inactive
COC(=O)C1=C(C(=O)OC)[C@@H]2N(C)c3ccc(OC)cc3[C@@]23C[C@@H](C(=O)OC)N(S(=O)(=O)c2ccc(C#N)cc2)C3=N1,Potency,[1],inactive
same,Potency,[2],1690 nM (active)
same,Potency,[3],inactive
COCCN1C=C2C(=O)C(C)(OC(=O)CCC(=O)OC)C(=O)C=C2C=C1C1CC1 (stereo not given),Potency,[1],inactive
same,Potency,[4],inactive
COC(=O)c1ccccc1S(=O)(=O)N1CCc2nc(-c3ccccc3)c3c(c2C1)CO[C@@H](C)C3,Potency,[1],inactive
same,Potency,[2],inactive
same,Potency,[3],inactive
CC(C)CON=C1C[C@@H](O)[C@@H](O)[C@@H]2[C@H]3C(=O)N(C4CCCCC4)C(=O)[C@@H]3CC[C@H]12,Potency,[1],inactive
same,Potency,[4],inactive
C=CCN1c2ccccc2[C@]23C[C@@H](C(=O)OC)N(C(=O)C4CCC4)C2=NC(C(=O)OC)=C(C(=O)OC)[C@H]13,Potency,[1],inactive
same,Potency,[4],inactive
same,Potency,[3],inactive
CCC(=O)N1C2=C(c3ccccc3[C@@H]1CC(=O)Nc1ccc3ccccc3c1)[C@@H]1C(=O)N(c3ccccc3)C(=O)[C@@H]1[C@H](C)C2,Potency,[1],inactive
same,Potency,[3],inactive
CCOC(=O)CN1C(=O)N[C@@H](CCc2ccccc2)[C@H](C(C)=O)[C@H]1C,Potency,[1],inactive
same,Potency,[4],inactive
same,Potency,[3],inactive
CCN1C(=O)N(S(=O)(=O)c2ccc(C)cc2)[C@@H](c2ccccc2)C(C(=O)OC)=C1C,Potency,[1],inactive
same,Potency,[4],inactive
same,Potency,[3],inactive
COc1cccc(CC(=O)N2CCc3nc(-c4ccc(OC)cc4C)c4c(c3C2)CO[C@@H](c2ccccc2)C4)c1,Potency,[1],inactive
same,Potency,[3],inactive
COC(=O)CCC(=O)OC1(C)C(=O)C=C2C=C(C3CC3)N(CCc3ccccn3)C=C2C1=O (stereo not given),Potency,[1],inactive
same,Potency,[4],inactive
C=C[C@@]1(C)CC[C@H](O)[C@H]2C(=O)CCC[C@H]21,Potency,[1],inactive
same,Potency,[3],inactive
COC(=O)CCC(=O)OC1(C)C(=O)C2=CN(C3CCCC3)C(c3ccc(OC)cc3)=CC2=C(Br)C1=O (stereo not given),Potency,[1],inactive
same,Potency,[2],inactive
same,Potency,[3],inactive
COC(=O)[C@@H](NC(=O)N1CCc2nc(-c3ccccc3)c3c(c2C1)CO[C@@H](C)C3)C(C)C,Potency,[1],inactive
same,Potency,[4],inactive
CC1(OC(=O)CCc2ccccc2)C(=O)C=C2C=C(c3ccc(C#N)cc3)N(c3ccccc3)C=C2C1=O (stereo not given),Potency,[1],inactive
same,Potency,[2],inactive
same,Potency,[3],inactive
CCCCC1=CC2=CC(=O)C(C)(OC(=O)CC)C(=O)C2=CN1CCCCO (stereo not given),Potency,[1],inactive
same,Potency,[4],inactive
same,Potency,[3],inactive
COC(=O)N1C(/C=C/c2ccc3c(c2)OCO3)=Cc2ccccc2C1CC(C)=O (stereo not given),Potency,[1],inactive
same,Potency,[2],2690 nM (active)
same,Potency,[3],inactive
CCCCC1=CC2=C(c3ccco3)C(=O)C(C)(OC(=O)c3ccc(OC)cc3)C(=O)C2=CN1C1CCCC1 (stereo not given),Potency,[1],inactive
same,Potency,[4],inactive
same,Potency,[3],inactive
CCCCC1=CC2=CC(=O)C(C)(OC(=O)CC)C(=O)C2=CN1CCc1ccccn1 (stereo not given),Potency,[1],inactive
same,Potency,[2],inactive
same,Potency,[3],inactive
CCCCCCCC1=Cc2ccccc2C(C(C(C)=O)C(=O)OC)N1C(=O)OC (stereo not given),Potency,[1],inactive
same,Potency,[3],inactive
CCCCS(=O)(=O)N1CCc2nc(-c3ccc(OC)cc3C)c3c(c2C1)CO[C@@H](c1ccccc1)C3,Potency,[1],inactive
same,Potency,[3],inactive
